# Test results: paper PMC7862700, “An all-to-all approach to the identification of sequence-specific readers for epigenetic DNA modifications on cytosine”
# Experiments:
# Experiment in all cases: DAPPL (digital affinity profiling via proximity ligation, sequencing); 10 mM Tris-HCl pH 7.5, 50 mM NaCl, 1 mM DTT, 4% glycerol, room temperature, 30 min; GST-TFs on glutathione beads, 16-mer random dsDNA library, 0.1% formaldehyde crosslink after washing; high values mean tight binding
# FLI1 = molecular target: T1, FLI1 (Homo sapiens, UniProt Q01543 1-452); conditions: protein: recombinant; tags: N-terminal GST; dsDNA, one strand shown
# T1 sequence: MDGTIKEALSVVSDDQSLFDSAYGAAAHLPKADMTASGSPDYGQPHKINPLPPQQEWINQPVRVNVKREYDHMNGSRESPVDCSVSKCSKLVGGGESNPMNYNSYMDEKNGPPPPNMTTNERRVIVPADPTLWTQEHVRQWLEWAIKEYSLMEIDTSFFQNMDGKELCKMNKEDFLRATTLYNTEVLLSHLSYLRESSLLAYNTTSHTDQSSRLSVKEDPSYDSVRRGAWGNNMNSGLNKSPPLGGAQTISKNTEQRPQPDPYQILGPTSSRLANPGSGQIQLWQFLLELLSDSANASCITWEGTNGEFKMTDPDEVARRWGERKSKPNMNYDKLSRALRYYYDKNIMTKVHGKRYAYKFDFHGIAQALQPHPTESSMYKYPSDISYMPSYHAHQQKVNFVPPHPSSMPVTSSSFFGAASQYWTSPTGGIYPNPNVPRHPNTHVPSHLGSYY
# Summary of the method: (§1)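 After expression in yeast as GST fusions, human transcription factors were bound to glutathione beads, DNA-barcoded and mixed with a tag-only sample. The pools were incubated with 200 nmole of a 16-mer random double-stranded DNA library in Tris/NaCl/DTT/glycerol buffer (30 min, room temperature), washed and crosslinked with 0.1% formaldehyde. Proximity ligation with BsaI/T4 ligase ran for 1 h at 37 °C, before PCR amplification and sequencing on an Illumina NextSeq500. Binding signal is a hexamer's read frequency for a factor divided by its frequency for the tag-only sample.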
# ELK1 = molecular target: T2, ELK1 (Homo sapiens, UniProt P19419 1-428); conditions: protein: recombinant; tags: N-terminal GST; dsDNA, one strand shown
# T2 sequence: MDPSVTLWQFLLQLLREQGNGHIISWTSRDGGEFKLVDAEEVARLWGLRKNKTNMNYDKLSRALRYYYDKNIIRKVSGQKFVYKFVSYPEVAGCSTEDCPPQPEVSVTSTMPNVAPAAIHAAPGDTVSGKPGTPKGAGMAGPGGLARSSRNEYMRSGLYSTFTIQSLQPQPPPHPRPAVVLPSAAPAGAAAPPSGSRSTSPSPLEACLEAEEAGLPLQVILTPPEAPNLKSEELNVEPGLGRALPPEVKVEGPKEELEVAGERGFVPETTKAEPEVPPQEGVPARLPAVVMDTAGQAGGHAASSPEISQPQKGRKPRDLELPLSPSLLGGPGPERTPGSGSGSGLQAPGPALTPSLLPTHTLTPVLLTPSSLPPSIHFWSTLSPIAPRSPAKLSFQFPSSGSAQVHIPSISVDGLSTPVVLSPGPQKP
# Summary of the method: as §1
# GABPA = molecular target: T3, GABPA (Homo sapiens, UniProt Q06546 1-454); conditions: protein: recombinant; tags: N-terminal GST; dsDNA, one strand shown
# T3 sequence: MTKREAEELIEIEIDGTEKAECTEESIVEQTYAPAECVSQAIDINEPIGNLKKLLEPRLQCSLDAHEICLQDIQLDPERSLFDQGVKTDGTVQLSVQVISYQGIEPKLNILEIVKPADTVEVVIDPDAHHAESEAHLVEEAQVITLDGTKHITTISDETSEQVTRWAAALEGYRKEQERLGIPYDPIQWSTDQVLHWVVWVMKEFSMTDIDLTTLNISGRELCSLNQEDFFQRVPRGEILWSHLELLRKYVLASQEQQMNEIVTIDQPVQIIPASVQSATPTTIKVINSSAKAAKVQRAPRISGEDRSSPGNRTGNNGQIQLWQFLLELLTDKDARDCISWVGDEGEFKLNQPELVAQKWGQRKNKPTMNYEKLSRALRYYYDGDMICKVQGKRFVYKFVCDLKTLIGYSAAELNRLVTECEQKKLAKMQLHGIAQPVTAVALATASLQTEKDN
# Summary of the method: as §1
# ERG = molecular target: T4, ERG (Homo sapiens, UniProt P11308 1-479); conditions: protein: recombinant; tags: N-terminal GST; dsDNA, one strand shown
# T4 sequence: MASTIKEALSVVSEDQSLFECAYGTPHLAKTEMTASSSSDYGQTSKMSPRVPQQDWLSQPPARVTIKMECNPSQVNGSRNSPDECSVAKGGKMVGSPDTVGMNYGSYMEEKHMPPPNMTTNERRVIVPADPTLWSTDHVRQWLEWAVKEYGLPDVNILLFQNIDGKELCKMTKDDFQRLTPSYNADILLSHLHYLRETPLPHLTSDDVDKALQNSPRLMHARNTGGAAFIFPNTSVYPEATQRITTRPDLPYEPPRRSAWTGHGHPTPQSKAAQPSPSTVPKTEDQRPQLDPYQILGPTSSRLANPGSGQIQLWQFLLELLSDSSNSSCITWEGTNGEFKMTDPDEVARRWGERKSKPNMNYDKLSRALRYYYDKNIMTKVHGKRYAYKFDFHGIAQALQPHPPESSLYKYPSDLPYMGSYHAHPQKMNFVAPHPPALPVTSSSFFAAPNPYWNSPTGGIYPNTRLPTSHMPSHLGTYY
# Summary of the method: as §1
# ELF1 = ELF1 (Homo sapiens, UniProt P32519 1-619); conditions: protein: recombinant; tags: N-terminal GST; dsDNA, one strand shown
# Sequence of ELF1 (P32519 whole entry): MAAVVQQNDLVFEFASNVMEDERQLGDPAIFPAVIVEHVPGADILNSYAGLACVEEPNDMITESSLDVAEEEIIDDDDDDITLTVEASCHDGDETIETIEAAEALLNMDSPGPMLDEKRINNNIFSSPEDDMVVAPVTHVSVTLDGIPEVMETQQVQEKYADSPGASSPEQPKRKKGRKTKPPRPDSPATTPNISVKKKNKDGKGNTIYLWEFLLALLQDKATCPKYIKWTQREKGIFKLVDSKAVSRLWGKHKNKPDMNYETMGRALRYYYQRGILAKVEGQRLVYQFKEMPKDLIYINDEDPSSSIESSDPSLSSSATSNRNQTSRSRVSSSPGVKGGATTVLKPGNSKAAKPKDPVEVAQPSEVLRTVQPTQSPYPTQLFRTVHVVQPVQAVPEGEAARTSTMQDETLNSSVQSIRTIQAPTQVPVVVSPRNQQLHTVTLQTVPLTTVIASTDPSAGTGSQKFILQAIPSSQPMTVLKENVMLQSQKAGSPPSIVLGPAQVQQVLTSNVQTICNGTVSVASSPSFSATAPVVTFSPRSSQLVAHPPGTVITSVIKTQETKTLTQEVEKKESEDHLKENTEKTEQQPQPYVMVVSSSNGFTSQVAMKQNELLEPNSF
# Summary of the method: as §1
# EHF = molecular target: T5, EHF (Homo sapiens, UniProt Q9NZC4 1-300); conditions: protein: recombinant; tags: N-terminal GST; dsDNA, one strand shown
# T5 sequence: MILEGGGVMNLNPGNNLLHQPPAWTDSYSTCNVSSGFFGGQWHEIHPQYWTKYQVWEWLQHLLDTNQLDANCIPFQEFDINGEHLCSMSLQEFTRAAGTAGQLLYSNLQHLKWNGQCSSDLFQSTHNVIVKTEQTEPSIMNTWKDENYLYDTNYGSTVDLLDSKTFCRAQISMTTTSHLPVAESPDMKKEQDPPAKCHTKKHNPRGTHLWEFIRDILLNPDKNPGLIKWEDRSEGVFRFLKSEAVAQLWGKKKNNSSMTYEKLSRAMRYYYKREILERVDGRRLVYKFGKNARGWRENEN
# Summary of the method: as §1
# SPIB = SPIB (Homo sapiens, UniProt Q01892 1-262); conditions: protein: recombinant; tags: N-terminal GST; dsDNA, one strand shown
# Sequence of SPIB (Q01892 whole entry): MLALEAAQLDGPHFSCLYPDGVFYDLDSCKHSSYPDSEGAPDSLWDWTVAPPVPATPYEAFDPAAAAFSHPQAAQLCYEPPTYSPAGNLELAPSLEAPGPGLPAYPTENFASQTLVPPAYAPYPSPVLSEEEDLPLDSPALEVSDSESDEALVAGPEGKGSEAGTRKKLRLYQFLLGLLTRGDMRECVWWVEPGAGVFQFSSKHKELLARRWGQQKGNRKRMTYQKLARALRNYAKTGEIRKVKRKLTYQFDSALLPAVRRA
# Summary of the method: as §1
# FEV = molecular target: T6, FEV (Homo sapiens, UniProt Q99581 1-238); conditions: protein: recombinant; tags: N-terminal GST; dsDNA, one strand shown
# T6 sequence: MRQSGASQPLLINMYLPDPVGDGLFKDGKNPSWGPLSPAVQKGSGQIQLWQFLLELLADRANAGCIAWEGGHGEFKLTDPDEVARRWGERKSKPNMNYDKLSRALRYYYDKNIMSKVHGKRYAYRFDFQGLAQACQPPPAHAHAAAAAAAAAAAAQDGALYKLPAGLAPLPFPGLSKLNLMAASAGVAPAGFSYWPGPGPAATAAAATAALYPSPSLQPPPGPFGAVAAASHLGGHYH
# Summary of the method: as §1
# ETV5 = ETV5 (Homo sapiens, UniProt P41161 1-510); conditions: protein: recombinant; tags: N-terminal GST; dsDNA, one strand shown
# Sequence of ETV5 (P41161 whole entry): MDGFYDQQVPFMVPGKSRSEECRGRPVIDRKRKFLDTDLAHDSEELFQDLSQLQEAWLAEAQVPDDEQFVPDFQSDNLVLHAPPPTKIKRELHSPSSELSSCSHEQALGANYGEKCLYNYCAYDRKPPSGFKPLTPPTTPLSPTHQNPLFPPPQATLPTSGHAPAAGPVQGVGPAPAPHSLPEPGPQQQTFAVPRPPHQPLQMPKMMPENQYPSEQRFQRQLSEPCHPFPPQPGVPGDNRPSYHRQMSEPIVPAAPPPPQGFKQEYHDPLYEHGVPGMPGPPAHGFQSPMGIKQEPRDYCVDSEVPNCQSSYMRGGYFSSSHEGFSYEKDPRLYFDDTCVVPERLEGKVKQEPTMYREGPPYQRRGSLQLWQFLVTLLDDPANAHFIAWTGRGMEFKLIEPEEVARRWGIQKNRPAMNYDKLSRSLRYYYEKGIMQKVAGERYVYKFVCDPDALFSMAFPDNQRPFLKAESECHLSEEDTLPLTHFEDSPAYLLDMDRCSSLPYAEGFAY
# Summary of the method: as §1
# HSF1 = HSF1 (Homo sapiens, UniProt Q00613 1-529); conditions: protein: recombinant; tags: N-terminal GST; chain copies: 3; dsDNA, one strand shown
# Sequence of HSF1 (Q00613 whole entry): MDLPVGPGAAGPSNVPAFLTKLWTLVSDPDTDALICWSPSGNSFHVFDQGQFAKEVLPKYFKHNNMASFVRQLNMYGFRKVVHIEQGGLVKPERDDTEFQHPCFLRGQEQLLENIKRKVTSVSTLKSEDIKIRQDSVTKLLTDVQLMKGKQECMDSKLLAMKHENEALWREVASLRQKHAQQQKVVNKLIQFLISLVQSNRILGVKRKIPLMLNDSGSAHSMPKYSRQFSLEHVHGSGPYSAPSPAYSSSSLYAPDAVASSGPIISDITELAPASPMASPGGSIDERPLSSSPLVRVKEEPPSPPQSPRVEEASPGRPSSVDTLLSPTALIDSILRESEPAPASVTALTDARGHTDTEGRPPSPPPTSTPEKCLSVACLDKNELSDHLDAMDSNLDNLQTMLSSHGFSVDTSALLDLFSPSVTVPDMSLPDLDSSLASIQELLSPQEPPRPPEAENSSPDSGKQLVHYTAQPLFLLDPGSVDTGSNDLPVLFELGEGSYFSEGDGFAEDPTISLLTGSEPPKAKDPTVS
# Summary of the method: as §1
# SPIC = molecular target: T7, SPIC (Homo sapiens, UniProt Q8N5J4 1-248); conditions: protein: recombinant; tags: N-terminal GST; dsDNA, one strand shown
# T7 sequence: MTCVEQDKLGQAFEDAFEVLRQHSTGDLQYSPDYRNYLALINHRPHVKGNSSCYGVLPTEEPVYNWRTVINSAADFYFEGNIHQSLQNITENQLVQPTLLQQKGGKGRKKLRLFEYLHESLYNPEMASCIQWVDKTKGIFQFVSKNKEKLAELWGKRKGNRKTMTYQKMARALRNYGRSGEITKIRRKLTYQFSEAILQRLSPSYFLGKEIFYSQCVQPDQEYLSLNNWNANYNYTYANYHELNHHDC
# Summary of the method: as §1
# ELF4 = ELF4 (Homo sapiens, UniProt Q99607 1-663); conditions: protein: recombinant; tags: N-terminal GST; dsDNA, one strand shown
# Sequence of ELF4 (Q99607 whole entry): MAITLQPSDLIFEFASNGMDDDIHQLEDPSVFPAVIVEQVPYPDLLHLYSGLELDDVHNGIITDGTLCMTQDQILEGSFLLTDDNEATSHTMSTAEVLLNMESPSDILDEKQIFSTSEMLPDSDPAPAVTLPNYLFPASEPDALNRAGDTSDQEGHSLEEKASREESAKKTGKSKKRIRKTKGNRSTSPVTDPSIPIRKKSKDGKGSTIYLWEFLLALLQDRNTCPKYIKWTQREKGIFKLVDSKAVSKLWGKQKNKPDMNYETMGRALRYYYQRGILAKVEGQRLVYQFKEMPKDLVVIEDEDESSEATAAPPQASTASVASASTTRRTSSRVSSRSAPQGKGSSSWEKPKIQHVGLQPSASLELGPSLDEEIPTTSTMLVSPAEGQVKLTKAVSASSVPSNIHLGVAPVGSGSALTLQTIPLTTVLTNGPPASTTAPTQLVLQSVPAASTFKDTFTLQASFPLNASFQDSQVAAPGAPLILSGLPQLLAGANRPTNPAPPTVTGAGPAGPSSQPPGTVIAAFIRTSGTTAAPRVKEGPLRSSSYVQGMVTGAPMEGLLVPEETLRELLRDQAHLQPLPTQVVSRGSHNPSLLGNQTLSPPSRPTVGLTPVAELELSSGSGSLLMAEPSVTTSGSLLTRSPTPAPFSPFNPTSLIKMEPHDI
# Summary of the method: as §1
# ELK4 = molecular target: T8, ELK4 (Homo sapiens, UniProt P28324-2 1-405); conditions: protein: recombinant; tags: N-terminal GST; dsDNA, one strand shown
# T8 sequence: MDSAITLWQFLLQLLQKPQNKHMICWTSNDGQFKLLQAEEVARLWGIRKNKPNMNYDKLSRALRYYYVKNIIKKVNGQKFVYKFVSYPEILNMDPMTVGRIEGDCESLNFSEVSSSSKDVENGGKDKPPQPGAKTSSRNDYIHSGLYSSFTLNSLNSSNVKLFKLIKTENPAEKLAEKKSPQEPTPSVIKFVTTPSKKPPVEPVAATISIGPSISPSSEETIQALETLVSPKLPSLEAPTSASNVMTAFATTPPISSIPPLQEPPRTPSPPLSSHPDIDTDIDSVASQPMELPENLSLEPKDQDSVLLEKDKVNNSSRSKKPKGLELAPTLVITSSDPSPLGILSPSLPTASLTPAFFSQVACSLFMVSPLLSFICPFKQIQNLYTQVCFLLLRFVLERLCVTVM
# Summary of the method: as §1
# ETV2 = molecular target: T9, ETV2 (Homo sapiens, UniProt O00321 1-342); conditions: protein: recombinant; tags: N-terminal GST; dsDNA, one strand shown
# T9 sequence: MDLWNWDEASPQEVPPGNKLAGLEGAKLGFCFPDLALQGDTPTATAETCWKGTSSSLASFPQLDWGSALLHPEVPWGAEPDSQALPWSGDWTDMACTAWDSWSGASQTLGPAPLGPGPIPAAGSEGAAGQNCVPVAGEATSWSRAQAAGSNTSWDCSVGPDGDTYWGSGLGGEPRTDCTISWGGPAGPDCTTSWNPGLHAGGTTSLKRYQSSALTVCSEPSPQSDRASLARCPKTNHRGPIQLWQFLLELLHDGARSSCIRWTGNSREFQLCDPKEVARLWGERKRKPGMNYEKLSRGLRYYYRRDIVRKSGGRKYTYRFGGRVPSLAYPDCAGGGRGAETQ
# Summary of the method: as §1
# ELF3 = molecular target: T10, ELF3 (Homo sapiens, UniProt P78545 1-371); conditions: protein: recombinant; tags: N-terminal GST; dsDNA, one strand shown
# T10 sequence: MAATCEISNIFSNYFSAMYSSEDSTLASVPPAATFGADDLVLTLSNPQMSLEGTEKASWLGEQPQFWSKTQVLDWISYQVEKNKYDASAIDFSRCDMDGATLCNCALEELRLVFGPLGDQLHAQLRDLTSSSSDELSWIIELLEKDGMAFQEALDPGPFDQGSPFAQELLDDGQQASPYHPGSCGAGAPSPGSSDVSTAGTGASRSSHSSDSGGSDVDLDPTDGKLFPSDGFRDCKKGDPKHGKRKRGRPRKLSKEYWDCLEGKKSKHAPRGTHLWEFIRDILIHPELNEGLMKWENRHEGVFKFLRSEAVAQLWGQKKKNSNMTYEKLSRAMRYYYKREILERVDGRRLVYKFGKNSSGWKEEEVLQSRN
# Summary of the method: as §1
# ETV1 = ETV1 (Homo sapiens, UniProt P50549 1-477); conditions: protein: recombinant; tags: N-terminal GST; dsDNA, one strand shown
# Sequence of ETV1 (P50549 whole entry): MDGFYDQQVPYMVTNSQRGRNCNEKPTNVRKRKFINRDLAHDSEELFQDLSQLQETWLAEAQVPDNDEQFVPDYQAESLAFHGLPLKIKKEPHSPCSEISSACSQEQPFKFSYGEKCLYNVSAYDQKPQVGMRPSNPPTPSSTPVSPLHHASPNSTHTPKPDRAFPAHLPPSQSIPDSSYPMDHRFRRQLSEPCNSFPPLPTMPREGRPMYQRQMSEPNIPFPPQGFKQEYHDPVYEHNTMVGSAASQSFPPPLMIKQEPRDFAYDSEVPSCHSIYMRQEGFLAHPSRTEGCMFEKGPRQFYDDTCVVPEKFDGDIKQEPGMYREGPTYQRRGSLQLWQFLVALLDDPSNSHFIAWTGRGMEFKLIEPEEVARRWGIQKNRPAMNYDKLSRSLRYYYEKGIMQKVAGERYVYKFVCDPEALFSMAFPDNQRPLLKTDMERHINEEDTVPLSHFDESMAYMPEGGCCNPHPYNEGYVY
# Summary of the method: as §1
sequence,measurement,setting,value
AAGCAA,binding signal,FLI1,"1.03 fold enrichment (6-mer frequency, TF over GST control)"
same,binding signal,ELK1,"1.08 fold enrichment (6-mer frequency, TF over GST control)"
same,binding signal,GABPA,"1.07 fold enrichment (6-mer frequency, TF over GST control)"
same,binding signal,ERG,"1.02 fold enrichment (6-mer frequency, TF over GST control)"
same,binding signal,ELF1,"1.06 fold enrichment (6-mer frequency, TF over GST control)"
same,binding signal,EHF,"1.02 fold enrichment (6-mer frequency, TF over GST control)"
same,binding signal,SPIB,"1.02 fold enrichment (6-mer frequency, TF over GST control)"
same,binding signal,FEV,"1.05 fold enrichment (6-mer frequency, TF over GST control)"
same,binding signal,ETV5,"1.11 fold enrichment (6-mer frequency, TF over GST control)"
same,binding signal,HSF1,"1.04 fold enrichment (6-mer frequency, TF over GST control)"
same,binding signal,SPIC,"1.03 fold enrichment (6-mer frequency, TF over GST control)"
same,binding signal,ELF4,"1.06 fold enrichment (6-mer frequency, TF over GST control)"
same,binding signal,ELK4,"1.08 fold enrichment (6-mer frequency, TF over GST control)"
same,binding signal,ETV2,"1.01 fold enrichment (6-mer frequency, TF over GST control)"
same,binding signal,ELF3,"1.09 fold enrichment (6-mer frequency, TF over GST control)"
same,binding signal,ETV1,"1.08 fold enrichment (6-mer frequency, TF over GST control)"
